From PubChem BioAssay
Cardiac RTF inh = cardiac RTF calcium sensitivity inhibitors, primary screen, biochemical, IANBD-TnC fluorescence, EC70 calcium; Troponin I, cardiac muscle (Homo sapiens) + Troponin T, cardiac muscle (Homo sapiens) + …; IANBD-labeled cardiac RTF, Ca2+ fluorescence; inhibition, % at 7.15 µM; actives 0.12% (n = 340,000);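 active = inhibition above the mean inhibition of all tested compounds plus 3 SD, cut at about 17% in these data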;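 also: assay run at fixed EC70 calcium of 1.6 mM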
cardiac RTF act = cardiac RTF calcium sensitivity activators, primary screen, biochemical, IANBD-TnC fluorescence, EC20 calcium; AID 493008, 2010; IANBD-labeled TnC RTF fluorescence at EC20 calcium; 0% EC20 calcium, 100% full calcium; actives 0.24% (n = 340,000); activation, % at 7.2 µM;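 active = activation above the mean over all tested compounds plus 3 SD, cut at about 30% in these data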;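 also: rise in fluorescence read as greater calcium sensitivity of cardiac thin filaments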
CRFBP-R2 agonist = agonists of CRF-BP/CRF-R2 complex, primary screen, cell-based, HEK293, calcium dye fluorescence, uHTS; CRF-binding protein / CRF receptor 2 complex (human); calcium dye fluorescence (FLIPR); percent of saturating CRF peptide response; actives 0.46% (n = 350,000); activation, % at 13.2 µM;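 active = activation of at least 50%, plus an integration ratio under a set limit after plate pattern correction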
Myeloid diff 2 = induction of myeloid progenitor differentiation, primary screen, cell-based, flow cytometry, MLPCN library; actives 1% (n = 360,000); AID 624256, 2012; ER-HoxA9 myeloid progenitors, lysozyme-GFP differentiation; calls only at 10 µM;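 active = normalized GFP-positive differentiation at or above the plate's own cutoff, the solvent-only control mean plus 3 SD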;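 also: cells exposed to compound for four days before flow analysis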
CRFBP-R2 block = antagonists of CRF-BP/CRF-R2 complex, primary screen, cell-based, HEK293, calcium dye fluorescence, uHTS | CRF-induced calcium fluorescence | inhibition, % at 11.8 µM | actives 0.59% (n = 350,000) | AID 588475, 2011;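 active = inhibition of the ligand-induced calcium signal above about 50% at the single tested concentration, limit read from the data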
Each line names hits and unclear results; the compound was inactive in the other large screens; ! = not confirmed by another sample. An excerpt weighted towards active compounds, which were near 2.2% of everything screened.

Cc1cc[n+](-c2[nH]c(=O)sc2/C=N/NC([S-])=Nc2ccccc2)cc1	cardiac RTF act 42
Cc1cc(NS(=O)(=O)c2ccc(NC(=O)/C=C/c3ccccc3Cl)cc2)no1	none
COc1ccccc1N1CCN(c2cc(=O)n(Cc3ccc(F)cc3)c(=O)[nH]2)CC1	Myeloid diff 2 active
O=C(C/C=N\OCc1ccc([N+](=O)[O-])cc1)Nc1ccc(Br)cc1	CRFBP-R2 block 84
CCCC(=O)Nc1ccc(NC(=O)c2cccc(OC)c2)nc1	none
COC(=O)[C@H](C)NC(=O)c1cc2c(cn1)[nH]c1ccccc12	cardiac RTF act 32
CCC(=O)Nc1nnc(Sc2ccc(N(C)C)cc2)s1	none
COc1ccc(C(=O)C2CCCN(C(=O)c3c4c(nn3C)CCCC4)C2)cc1F (stereo not drawn)	Myeloid diff 2 active
CC[C@@H](C)[C@@H]1CN([C@@H](CN2CCC[C@H]2CN2C(N)=NC[C@H]2CC(C)C)C(C)C)C(=N)N1CCc1ccc(Cl)c(Cl)c1	CRFBP-R2 block 62.8
COc1ccc(SCC(=O)Nc2ccccc2Cl)cc1	CRFBP-R2 block 80
O=C(c1ccccc1)N(CCO)Cc1cc2cc3c(cc2[nH]c1=O)OCCO3	none
CC1CCCCN1C(=O)COC(=O)c1cc([N+](=O)[O-])ccc1N (stereo not drawn)	none
O=C(CSc1nnc2scc(-c3ccccc3)n12)N1CCN(Cc2ccccc2)CC1	none
Cc1ccc(NC(=O)c2ccc3ccccc3n2)cc1S(=O)(=O)N1CCOCC1	none
COc1ccccc1C(=O)NNC(=S)NC(=O)c1ccco1	none
O=C(c1cccc(Cl)c1)N1CCC(=O)N(C(COCc2cccc(Cl)c2)Cc2ccccc2)CC1 (stereo not drawn)	none
CCn1c2ccc(F)cc2c2nc3ccccc3nc21	Myeloid diff 2 active
O=C(c1cccc(Cl)c1)N1CCCc2ccccc21	none
COc1ccc(N2CCN(C(=O)CNC(=O)c3ccco3)CC2)cc1	none
Cc1ccc(-c2nnc(SCC(=O)N3CCCc4ccccc43)n2N)cc1	none
COc1cc(C(=O)NCCC(=O)NC(C)CCc2ccccc2)cc(OC)c1OC (stereo not drawn)	none
COc1cc(C(=O)O)c2ccccc2n1	CRFBP-R2 block 65
Nc1ccc2nc3c(=O)n(C4CCCCC4)c(=O)[nH]c3nc2c1	cardiac RTF act 456.8, CRFBP-R2 agonist 166.6
Cc1ccc(NC2=C(Cl)C(=O)c3ccccc3C2=O)cc1	CRFBP-R2 block 91.2
C/C(CC(=O)Nc1cc(C)ccn1)=N\NC(=O)c1cccc(F)c1	Myeloid diff 2 active
Brc1ccc(CN2CCCCCC2)cc1	none
COc1ccc(CN2CCC(CO)(CCOc3ccccc3)CC2)cc1C	CRFBP-R2 block 88
COC(=O)C1=C(C)Nc2nnnn2C1c1cccnc1 (stereo not drawn)	none
C=CCSc1nnc(N2C(=O)C(O)=C(C(=O)c3ccco3)C2c2ccccc2F)s1 (stereo not drawn)	Myeloid diff 2 active
N=C1/C(=C/c2cccn2Cc2ccc(F)cc2)C(=O)N=C2SC=CN12	none
O=C(Nc1ccc2c3c(cccc13)CC2)c1ccc(Br)o1	none
Cc1ccc(C)c(S(=O)(=O)NCc2ccc(C(=O)N3CCC(Cc4ccccc4)CC3)cc2)c1	Myeloid diff 2 active
CC1(C(=O)NC2CCCCCCC2)CCC(=O)N1Cc1cccs1 (stereo not drawn)	none
CCCCOc1ccc(-c2cc(C(F)(F)F)c(C#N)c(SCC(=O)O)n2)cc1	Myeloid diff 2 active
Cc1cc(OCC(=O)C(C)(C)C)c2c(C)c(C)c(=O)oc2c1	CRFBP-R2 block 108.6
O=C(Nc1nc2c(F)cc(F)cc2s1)c1ccc([N+](=O)[O-])o1	CRFBP-R2 block 80
COc1ccc(S(=O)(=O)NC(=O)C2(C)CCN2C(=O)Cc2cc(F)ccc2F)cc1 (stereo not drawn)	none (no result: Cardiac RTF inh, cardiac RTF act, CRFBP-R2 agonist, CRFBP-R2 block)
O=C(N/N=C1/C(=O)c2cccc3cccc1c23)c1ccc(Cl)cc1	CRFBP-R2 agonist 52
C=CCN1C=CC(=C/C=C(/C#N)C(=O)OCC)C=C1	cardiac RTF act 123, CRFBP-R2 agonist 71
O=C(OCC(O)COC(=O)c1cccnc1)c1cccnc1	Myeloid diff 2 active
Cc1nn(Cc2ccc(Cl)cc2)c(C)c1NC(=O)c1ccc([N+](=O)[O-])cc1	CRFBP-R2 block 56
CN(C)CCNc1nc(Oc2ccccc2)c2sccc2n1	none (no result: Cardiac RTF inh, cardiac RTF act, CRFBP-R2 agonist, CRFBP-R2 block)
CC(C)(C)c1ccc(CC(=O)N2CCC2(C)C(=O)N2CCCCC2)cc1 (stereo not drawn)	none (no result: Cardiac RTF inh, cardiac RTF act, CRFBP-R2 agonist, CRFBP-R2 block)
N#Cc1ccc(CC(=O)c2ccccc2)[nH]c1=O	CRFBP-R2 agonist 58
Cn1c(C(=O)O)c(C=O)c2ccccc21	none
NNc1nc(C(F)(F)F)nc2ccccc12	none
CCn1c(C)nc2cc(C(=O)NN=Cc3ccc([N+](=O)[O-])cc3)ccc21	CRFBP-R2 block 73
Cc1cc(C)c(C)c(S(=O)(=O)N2CCNC(=O)C2)c1C	none (no result: Cardiac RTF inh, cardiac RTF act)
O=c1ccc2c(-c3ccccc3)c3ccc(O)cc3oc-2c1	cardiac RTF act active, CRFBP-R2 agonist 178, Myeloid diff 2 active
OC(C#CCN1CCCCCC1)(c1ccccc1)c1cccnc1 (stereo not drawn)	CRFBP-R2 block 117
O=c1cc(N2CCN(c3ccccc3Cl)CC2)[nH]c(=O)n1Cc1ccc(F)cc1	Myeloid diff 2 inconclusive
O=C(Nc1ccc(Oc2cccnc2)nc1)c1ccc(C(F)(F)F)cc1	CRFBP-R2 block 55
CCOc1ccc2[nH]cc(S(=O)(=O)c3ccc(F)cc3)c(=O)c2c1	none
CCCCCC(=O)N1C[C@@H](O)[C@H](n2cc(COC(=O)c3ccccc3)nn2)C[C@@H]1c1ccccc1	none (no result: Cardiac RTF inh, cardiac RTF act)
COc1ccc(-c2oc3ccc(N4CCOCC4)cc3c2C#Cc2ccc(N)cc2)cc1	Myeloid diff 2 active
COc1ccc(-c2ccc3c(c2)S(=O)(=O)c2cccc(C(=O)N4CCN(C5CCCCC5)CC4)c2C3=O)cc1OC	Myeloid diff 2 active
COc1ccc2[nH]c3c(c2c1)CCN1C(=O)C(CC(=O)NCCc2ccccn2)C[C@H](C(=O)N(C(C)C)C(C)C)[C@@]31C (stereo partly drawn)	CRFBP-R2 block 70
O=C(COc1ccc([N+](=O)[O-])cc1)NNC(=O)Nc1ccc([N+](=O)[O-])cc1	none
CN(C)c1cccc(C(=O)OCC(=O)Nc2ccccc2Sc2ccccc2)c1	CRFBP-R2 block 62
